Hit rate of the full screen: of about 380,000 compounds, about 4,000 (1.1%) were called active. Not shown: some 3% with an inconclusive outcome. This is one part of a sample in which actives are shown more often than they occur. Calls come from the whole dose curve; as a rule, active = well fitted activation curve with a large enough effect; inconclusive = small, poorly fitted or top-dose-only effect; inactive = no such curve, though single readings can be large or run the other way.
Potency is the fitted concentration of half-maximal effect.

This assay is described as follows: qHTS Assay to Identify Small Molecule Activators of BRCA1 Expression. Note: nearly all actives have a fitted effect of over 80% in size. The conditions noted are these: MCF7-BRCA1-FFLuc reporter, luminescence, 48 h. An excerpt: Functionally, BRCA1 has been implicated in a wide array of cellular activities, including DNA damage repair, cell-cycle checkpoint control, growth inhibition, apoptosis, transcriptional regulation, chromatin remodeling, protein ubiquitylation, and mammary stem cell self-renewal and differentiation. Reduction in BRCA1 levels is associated with an increase in tumor growth and resistance to anti-estrogenic agents, such as tamoxifen, while an increase in BRCA1 expression leads to cell growth arrest and apoptosis. […] The frequent loss of BRCA1 expression in invasive breast cancers in the absence of somatic mutation has been attributed to numerous mechanisms, including hypermethylation of the BRCA1 promoter, exaggerated ubiquitylation of BRCA1 protein, and improper intracellular localization. […]
5microl of MCF7-BRCA1-FFLuc cell suspension (400 cells/microl in phenol-red free MEM) are dispensed into Greiner white solid bottom 1536-well assay plates, yielding a final well density of 2000 cells/well. […] The NCGC in-house luciferase substrate reagent, Buglite, is then added (2.5microl) and plates incubated for 15 minutes, before being transferred to a ViewLux high-throughput CCD imager (PerkinElmer) wherein single end-point measurements of luminescence are acquired using a clear filter. […]
For orientation: Quantitative high-throughput screening tests each substance at several concentrations.
On to `O=C(OCC(=O)c1cccs1)C1=COCCO1`, for which the Potency was 15.8 µM (active).

The values above are taken from PubChem BioAssay AID624202 (National Center for Advancing Translational Sciences (NCATS), 2012).
